Bioassay records from PubChem BioAssay.
Most compounds without a hit are left out; they make up all but 19% or so of the library.
TDP1 cell noCPT: qHTS for Inhibitors of human tyrosyl-DNA phosphodiesterase 1 (TDP1): qHTS in cells in absence of CPT | AID 686978, 2013 | hit rate 15% among 420,000 | DT40 Tdp1-/- hTDP1 cells, no CPT, ATP luminescence, 48 h | Potency, µM (doses to about 46.2 µM), for inactives: at the highest dose activity change, negative = growth inhibition, most hits filed as inhibitors; also: potency is read from the fitted curve at half-maximal effect; nearly all actives have a fitted effect of over 55% in size
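A cellular qHTS used chicken DT40 cells lacking endogenous Tdp1 but carrying stably transfected human TDP1. Compounds were applied without camptothecin, and cell growth kinetics were judged by ATP-dependent luminescence after ≥48 hr.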
HT1080 IDH1KD tx: qHTS for induction of synthetic lethality in tumor cells producing 2HG: qHTS for the HT-1080-IDH1KD cell line. HT-1080 IDH1 knockdown viability, ATP luminescence, 48 h. Potency, µM (titrated, usually from 46.1 µM), for the others: top-dose activity, negative = toxicity, most hits filed as cytotoxic. hit rate 2% among 360,000. AID 686971, 2013;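 also: potency is read from the fitted curve at half-maximal effect; 0% = DMSO wells and -100% = cell-free medium wells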
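After a 2 h attachment period, IDH1KD HT-1080 cells took pin-transferred compound for 48 h at 37 °C; ATP-based luminescence after 10 min room-temperature reagent incubation reported viability.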
TDP1 cell CPT: qHTS for Inhibitors of human tyrosyl-DNA phosphodiesterase 1 (TDP1): qHTS in cells in presence of CPT | AID 686979, 2013 | hit rate 12% among 420,000 | Potency, µM (series often up to 46.2 µM), for the others: at the highest dose activity change, negative = growth inhibition, most hits filed as inhibitors | chicken DT40 Tdp1-/-;hTDP1 cells + 20 nM CPT, ATP luminescence, 48 h; also: potency is read from the fitted curve at half-maximal effect; nearly all actives have a fitted effect of over 55% in size
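Chicken DT40 Tdp1-/- cells stably complemented with human TDP1 were seeded at 400 cells/well in medium containing 20 nM camptothecin, exposed to pin-transferred compounds, and grown at 37 °C for at least 48 hr. Viability was read as ATP luminescence.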
ELG1 DNA repair: qHTS screen for small molecules that inhibit ELG1-dependent DNA repair in human embryonic kidney (HEK293T) cells expressing luciferase-tagged ELG1. hit rate 2.3% among 330,000. AID 504467, 2011. Potency, µM (highest dose often 46.1 µM), without a hit: top-dose activity change, negative = inhibition, actives largely listed as inhibitors. HEK293T ELG1-luciferase reporter, luminescence, 16 h; DNA damage induced by 5-fluorouridine; also: potency is read from the fitted curve at half-maximal effect; nearly all actives have a fitted effect of over 55% in size
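5-Fluorouridine DNA damage + compound/DMSO, 2,000 cells/well, 16 h, 37 °C/5% CO2. ONE-Glo, 30 min RT, luminescence. Readout = decrease in reporter signal.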
HT1080-NT tox: qHTS for induction of synthetic lethality in tumor cells producing 2HG: qHTS for the HT-1080-NT fibrosarcoma cell line. HT-1080-NT fibrosarcoma viability, CellTiter-Glo ATP luminescence, 48 h. Potency, µM (highest dose often 46.1 µM), without a hit: at the top dose activity, negative = less viability, actives largely listed as cytotoxic. hit rate 1.6% among 360,000. AID 686970, 2013;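 also: NT is the 2HG producing partner of a matched IDH1 knockdown line; potency is read from the fitted curve at half-maximal effect; 0% = DMSO-treated cells and -100% = media-only wells without cells; nearly all actives have a fitted effect of over 55% in size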
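HT-1080-NT; 750 cells/well; 5% FBS RPMI; 48 h compound, 37 degrees C; CellTiter-Glo luminescence; curve fitting and curve-class assignment.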
IL-1B inflam inh: qHTS for Inhibitors of Inflammasome Signaling: IL-1-beta AlphaLISA Primary Screen; THP-1 LPS/ATP IL-1B secretion, AlphaLISA, 16 h; stronger effect = lower value; activity change, % at 57.5 µM; hit rate 4.7% among 360,000; AID 743279, 2014; in the data active = activity change below about -50%; inconclusive = mostly about -30% to -49%
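THP-1 cells pretreated 1 hr with compounds (up to 57.5 uM final), then stimulated with LPS (250 ng/mL final) plus ATP (1.25 mM final); secreted IL-1B measured by AlphaLISA after 16 hr, decreased signal indicating inhibition.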
The depositor's hits bear a star; ? = inconclusive; . = no result shown. Unless noted, calls follow the shape of the dose curve; as a rule, active = well fitted curve in the direction sought with a large enough effect; inconclusive = small, poorly fitted or top-dose-only effect, or another doubt; inactive = no such curve, though single readings can be large; an effect the other way counts as inactive or inconclusive. Unless noted, % is scaled to controls: 0 for no effect and ±100 for the full control effect.

SMILES	TDP1 cell noCPT	HT1080 IDH1KD tx	TDP1 cell CPT	ELG1 DNA repair	HT1080-NT tox	IL-1B inflam inh
Cc1ccc(F)cc1NC(=O)c1sc2ncn(CC(=O)N3CCN(c4ccccn4)CC3)c(=O)c2c1C	?	0%	9%	-6%	0%	-5
CCN(CC)c1nc(-c2ccccn2)nc(-c2ccccc2)c1C#N	3.3µM*	-16%	18µM*	12µM*	-26%	?
O=C(Nc1nnc(-c2ccco2)o1)c1ccc(Cl)cc1	13µM*	?	?	?	?	7
Cc1cccc(NC(=O)CSc2nnc(CN3CCOCC3)n2C)c1C	-3%	10%	?	-3%	21%	8
Cc1cc(C)cc(-n2ncc3c2CCCC3NC(=O)c2csnn2)c1 (stereo not given)	-1%	-1%	-15%	28%	12%	-26
CS(=O)(=O)c1sc(C#N)c2c1C(=O)CC(c1ccccc1)C2 (stereo not given)	0.52µM*	23µM*	0.52µM*	?	6.5µM*	-113*
COc1ccc(C2NCCc3c2[nH]c2ccccc32)cc1CN1CCc2cc(OC)c(OC)cc2C1C (stereo not given)	18µM*	?	?	-13%	18µM*	0
Cc1ccc(NC(=O)CSc2ccccn2)cc1S(=O)(=O)N1CCOCC1	-13%	-1%	-1%	8%	3%	25
Cc1ccc(C(=O)Nc2ccncc2)cc1[N+](=O)[O-]	0.73µM*	-2%	?	-11%	-5%	-55*
CC(=O)c1ccc(NC(=O)c2ccccc2-c2ccccc2C(=O)O)cc1	-3%	-7%	-13%	10%	-12%	8
CCOc1ccc(CCNC(=O)c2cc(-c3ccccc3)c(N3CCOCC3)s2)cc1	29µM*	3%	?	.	-14%	-18
CCC(C)[C@H]1O[C@]2(C=C[C@@H]1C)C[C@@H]1C[C@@H](C/C=C(\C)[C@@H](O[C@H]3C[C@H](OC)[C@@H](O[C@H]4C[C@H](OC)[C@H](NC(C)=O)[C@H](C)O4)[C@H](C)O3)[C@@H](C)/C=C/C=C3\CO[C@@H]4[C@H](O)C(C)=C[C@@H](C(=O)O1)[C@]34O)O2 (stereo not given in full)	2.7µM*	.	4.2µM*	.	.	.
COc1ccc(NC(=O)c2cc(C3CCCCN3C(=O)c3cc(OC)c(C)c(OC)c3)on2)c(C)c1 (stereo not given)	?	-22%	?	.	-29%	?
CC(=O)c1cccc(NC(=O)CSc2nc3ccccc3c(=O)n2CCCN2CCOCC2)c1	?	0%	-21%	-25%	-15%	-11
COc1ccccc1OCCCCNCCO	-7%	4%	-1%	10%	6%	9
CCOc1ccc(NC(=O)CSc2nc(-c3cccc(Cl)c3)nc3c2Cc2c(CO)cnc(C)c2O3)cc1	1%	.	-3%	.	.	.
Cc1cccc(N=C2NC(=O)/C(=C/c3cccn3C)S2)c1C	8.2µM*	?	?	?	-18%	-3
C[n+]1cccc(O)c1SCc1ccccc1	4.6µM*	23µM*	5.2µM*	-16%	-25%	5
COc1ccc(C(=O)CN2C(=O)c3ccccc3S2(=O)=O)cc1	-6%	3%	8%	?	27%	-7
Cc1nn(Cc2ccccc2Cl)c(Cl)c1/C=C/C(=O)OCC(=O)NC(N)=O	2.3µM*	-2%	?	-20%	2%	-3
CCNC(=O)C1(C)CCN1Cc1cc(-c2ccccc2)n(C)n1 (stereo not given)	?	12%	?	.	25%	9
O=C(CSc1ccc([N+](=O)[O-])cc1)Nc1cccc(S(=O)(=O)N2CCOCC2)c1	-5%	0%	-1%	?	3%	-68*
Cc1ccccc1CSc1nc2nc(C)c(Cc3ccccc3)c(C)n2n1	16µM*	.	-109%	.	.	.
O=C(c1cc(COc2ccc3ncccc3c2)on1)N1CCC[C@H]1CO	8.2µM*	-22%	6.5µM*	20%	?	-16
Cc1ccccc1N=C1NC(=O)/C(=C/c2cccn2-c2cccc(C(=O)O)c2)S1	3%	11%	8%	2%	9%	52
SMILES	TDP1 cell noCPT	HT1080 IDH1KD tx	TDP1 cell CPT	ELG1 DNA repair	HT1080-NT tox	IL-1B inflam inh
CCc1ccccc1NC(=O)Cn1nc(CC)n2c(cc3sccc32)c1=O	?	.	-21%	.	.	.
COc1ccc(NC(=O)Nc2cc3oc4ccccc4c3cc2OC)cc1	?	-16%	?	?	-2%	-5
COc1ccc(S(=O)(=O)N(CC(=O)N2CCCC2)Cc2ccccc2)cc1	?	8%	?	4%	18%	-10
O=C(CSc1nnc(-c2cccs2)n1Cc1ccccc1)NCc1ccc2c(c1)OCO2	?	-4%	23µM*	?	-2%	-61*
COc1cc(-c2ccc3cc(OC)c(OC)c(OC)c3c2)cc(OC)c1OC	?	?	21µM*	.	?	7
CSc1ccc(/C=C(/NC(=O)c2ccccc2)C(=O)NCCN2CCOCC2)cc1	-6%	9%	-5%	-2%	3%	5
Cc1ccc2oc(-c3ccc(C)c(NC(=O)/C=C/c4ccco4)c3)nc2c1	-24%	.	-19%	.	.	.
Clc1ccc(CN2CCN(c3ncccn3)CC2)cc1Cl	?	-15%	-25%	-22%	-19%	-9
CCN1CCN(c2nc3c(c(=O)[nH]c(=O)n3C)n2Cc2ccccc2F)CC1	12%	-1%	-9%	-2%	-1%	13
CN(C(=O)CSc1nnc(-c2ccco2)n1C)C1CCCCC1	2%	-6%	2%	4%	2%	3
Cc1nc2ccccc2n1-c1ccccc1	?	0%	?	-13%	1%	14
